Results on 17 sequences are retold here after article PMC5700166.

Holding throughout (assay): protein-binding microarray (PBM); PBM: ~300 nM protein, 6 mM HEPES pH 7.8, 80 mM KCl, 0.5 mM EDTA, 0.5 mM EGTA, 6% glycerol, 35 ng/ul poly-dIdC, 1% milk, 1 h, room temperature; Ap Aiptasia and Nv Nematostella (sea anemones) / Co Capsaspora / Aq Amphimedon (sponge) / Dm Drosophila / Hu human; RHD is the Rel homology domain; high values mean tight binding
Conditions in all cases: dsDNA, one strand shown

Assay [1] addresses T1, GST-Ap-NF-kB RHD (Exaiptasia pallida (Aiptasia), UniProt A0A913YAJ5 2-422).
T1 sequence: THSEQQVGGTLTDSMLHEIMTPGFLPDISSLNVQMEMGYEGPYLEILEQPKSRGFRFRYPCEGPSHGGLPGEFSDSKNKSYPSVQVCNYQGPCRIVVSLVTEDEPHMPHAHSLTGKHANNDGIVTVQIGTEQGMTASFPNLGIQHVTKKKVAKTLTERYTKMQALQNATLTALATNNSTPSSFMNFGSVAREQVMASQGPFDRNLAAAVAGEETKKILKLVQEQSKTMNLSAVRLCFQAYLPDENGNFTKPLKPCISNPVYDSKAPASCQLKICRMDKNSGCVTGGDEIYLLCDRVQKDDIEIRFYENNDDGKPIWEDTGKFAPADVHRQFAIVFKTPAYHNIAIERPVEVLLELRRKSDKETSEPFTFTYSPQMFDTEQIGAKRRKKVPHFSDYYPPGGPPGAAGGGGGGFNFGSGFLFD

Assay [2] deals with T2, GST-Nv-NF-kB (Cys allele) (Nematostella vectensis, UniProt E5G601 2-411).
T2 sequence: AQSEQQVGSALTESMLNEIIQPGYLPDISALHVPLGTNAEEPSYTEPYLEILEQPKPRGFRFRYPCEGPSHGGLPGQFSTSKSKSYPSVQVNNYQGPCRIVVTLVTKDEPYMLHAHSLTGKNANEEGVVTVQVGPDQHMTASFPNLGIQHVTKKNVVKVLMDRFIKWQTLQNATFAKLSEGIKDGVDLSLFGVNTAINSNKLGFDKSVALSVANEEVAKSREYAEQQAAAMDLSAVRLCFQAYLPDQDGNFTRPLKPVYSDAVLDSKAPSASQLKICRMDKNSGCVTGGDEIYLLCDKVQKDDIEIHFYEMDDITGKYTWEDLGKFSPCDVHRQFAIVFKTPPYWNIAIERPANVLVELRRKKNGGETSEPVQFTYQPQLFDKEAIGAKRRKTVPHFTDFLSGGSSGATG

Assay [3] concerns the target T3, GST-Nv-NF-kB (Ser allele) (Nematostella vectensis, UniProt A7UNT2 2-411).
T3 sequence: T2 sequence with Q21R, C66S, S207N, E215Q, V217A, E225K, A268E, D399E

Assay [4] deals with T4, GST-Aq-NF-kB (Amphimedon queenslandica, UniProt A9Y5G7 2-389).
T4 sequence: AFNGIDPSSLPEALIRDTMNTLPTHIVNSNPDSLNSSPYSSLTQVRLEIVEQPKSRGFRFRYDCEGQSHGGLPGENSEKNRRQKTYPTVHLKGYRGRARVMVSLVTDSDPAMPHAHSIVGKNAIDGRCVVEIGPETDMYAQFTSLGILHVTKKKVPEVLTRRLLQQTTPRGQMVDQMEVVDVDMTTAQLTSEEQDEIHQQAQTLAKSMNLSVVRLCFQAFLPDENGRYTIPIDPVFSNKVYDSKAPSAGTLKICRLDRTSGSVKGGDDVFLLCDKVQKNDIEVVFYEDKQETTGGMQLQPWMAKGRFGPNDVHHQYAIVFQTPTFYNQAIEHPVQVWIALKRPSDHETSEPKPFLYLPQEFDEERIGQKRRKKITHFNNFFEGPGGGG

Assay [5] deals with GST-Hu-p50 (Homo sapiens, UniProt P19838 7-356).
Assay [6] addresses T5, GST-Co-NF-kB (Capsaspora owczarzaki, UniProt F1ARL5 200-546).
T5 sequence: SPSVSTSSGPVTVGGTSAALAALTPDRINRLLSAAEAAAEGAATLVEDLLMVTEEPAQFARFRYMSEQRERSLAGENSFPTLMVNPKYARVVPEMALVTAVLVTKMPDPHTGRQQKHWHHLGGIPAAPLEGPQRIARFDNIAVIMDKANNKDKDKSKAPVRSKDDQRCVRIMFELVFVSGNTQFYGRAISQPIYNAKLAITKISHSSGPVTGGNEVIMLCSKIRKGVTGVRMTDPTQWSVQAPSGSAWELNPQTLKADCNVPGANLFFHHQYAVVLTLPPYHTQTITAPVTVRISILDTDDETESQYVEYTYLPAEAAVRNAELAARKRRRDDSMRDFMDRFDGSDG

Changes are numbered by the printed parent chain.

Chain of GST-Hu-p50 (P19838 7-356): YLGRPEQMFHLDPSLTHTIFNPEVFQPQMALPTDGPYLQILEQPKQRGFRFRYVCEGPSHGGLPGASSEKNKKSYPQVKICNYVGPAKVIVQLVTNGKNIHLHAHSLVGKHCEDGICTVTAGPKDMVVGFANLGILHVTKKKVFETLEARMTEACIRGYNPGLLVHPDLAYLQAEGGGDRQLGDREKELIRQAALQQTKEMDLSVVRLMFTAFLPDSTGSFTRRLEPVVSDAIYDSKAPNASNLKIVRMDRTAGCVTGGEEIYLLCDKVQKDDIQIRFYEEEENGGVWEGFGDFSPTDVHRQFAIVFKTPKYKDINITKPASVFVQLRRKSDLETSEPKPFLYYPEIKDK

“CCGATTAACATCAAAGGGGCTACTGATGTTAATCGGGTCTTGATTCGCTTGACGCTGCTG”: the binding signal was 2.79 z-score in assay [1]; 3.08 z-score in assay [2]; 2.12 z-score in assay [3]; 3.2 z-score in assay [4]; 3.13 z-score in assay [5].

Regarding “CCGATTAACATCAAGGACATTCCTGATGTTAATCGGGTCTTGATTCGCTTGACGCTGCTG”, the binding signal in assay [4] was determined as 1.43 z-score.

In the case of “CCGATTAACATCAACGTGGGAAATGATGTTAATCGGGTCTTGATTCGCTTGACGCTGCTG”, the binding signal in assay [1] turned out to be 1.56 z-score; in assay [2], 2.36 z-score; in assay [3], 1.77 z-score; in assay [6] it was 2.91 z-score; in assay [4], 1.71 z-score; in assay [5], 1.29 z-score.

As for “CCGATTAACATCAAAGGGAATAGTGATGTTAATCGGGTCTTGATTCGCTTGACGCTGCTG”, the binding signal in assay [1] came to 2.26 z-score; in assay [2], 2.76 z-score; in assay [3], 2.94 z-score; in assay [6], 1.98 z-score; in assay [4] it was 2.54 z-score; in assay [5], 1.25 z-score.

For “CCGATTAACATCAGCTAGTCCCTTGATGTTAATCGGGTCTTGATTCGCTTGACGCTGCTG”, the binding signal came to 3.99 z-score in assay [1]; 3.63 z-score in assay [2]; 2.09 z-score in assay [3]; 3.06 z-score in assay [4]; 2.73 z-score in assay [5].

On to “CCGATTAACATCAAGTGGGAAAATGATGTTAATCGGGTCTTGATTCGCTTGACGCTGCTG”, for which the binding signal in assay [1] came out at 1.71 z-score; in assay [2], 4.11 z-score; in assay [3], 4.29 z-score; in assay [6], 2.91 z-score; in assay [4], 2.08 z-score; in assay [5], 2.66 z-score.

On to “CCGATTAACATCAGACATTTCCCTGATGTTAATCGGGTCTTGATTCGCTTGACGCTGCTG”, for which the binding signal in assay [1] is 2.94 z-score; in assay [2] it was 4.75 z-score; in assay [3] it was 4.39 z-score; in assay [6], 3.17 z-score; in assay [4] it was 5.41 z-score; in assay [5], 3.59 z-score.

“CCGATTAACATCAGGCAAAACCCTGATGTTAATCGGGTCTTGATTCGCTTGACGCTGCTG” had a binding signal in assay [4] of 3.28 z-score.

As for “CCGATTAACATCAAAATTTCCAGTGATGTTAATCGGGTCTTGATTCGCTTGACGCTGCTG”, the binding signal in assay [4] worked out at 1.04 z-score; in assay [5], 1.16 z-score.

For “CCGATTAACATCAGTGGGAAAAATGATGTTAATCGGGTCTTGATTCGCTTGACGCTGCTG”, the binding signal in assay [1] worked out at 2.21 z-score; in assay [2], 3.95 z-score; in assay [3], 4.53 z-score; in assay [6] it was 4.81 z-score; in assay [4] it was 2.62 z-score; in assay [5], 3.34 z-score.

On to “CCGATTAACATCAGTCCCACAGATGATGTTAATCGGGTCTTGATTCGCTTGACGCTGCTG”, for which the binding signal turned out to be 1.45 z-score in assay [1], 1.55 z-score in assay [2], 1.95 z-score in assay [4] and 2.52 z-score in assay [5].

For the sequence “CCGATTAACATCAATTGGGAAAATGATGTTAATCGGGTCTTGATTCGCTTGACGCTGCTG”, the binding signal turned out to be 1.52 z-score in assay [1]; 2.96 z-score in assay [2]; 4.08 z-score in assay [3]; 2.47 z-score in assay [6]; 1.4 z-score in assay [4]; 2.04 z-score in assay [5].

As for “CCGATTAACATCAGAATTCTCCCTGATGTTAATCGGGTCTTGATTCGCTTGACGCTGCTG”, the binding signal was determined as 2.74 z-score in assay [1]; 4.1 z-score in assay [2]; 3.64 z-score in assay [3]; 2.57 z-score in assay [6]; 4.02 z-score in assay [4]; 3.58 z-score in assay [5].

For “CCGATTAACATCACGGAAAAGCCTGATGTTAATCGGGTCTTGATTCGCTTGACGCTGCTG”, in assay [4], the binding signal stood at 1.34 z-score.

“CCGATTAACATCAGTATGGGAAATGATGTTAATCGGGTCTTGATTCGCTTGACGCTGCTG”: the binding signal in assay [1] worked out at 1.32 z-score; in assay [2] it was 2.39 z-score; in assay [3] it was 2.22 z-score; in assay [6], 2.14 z-score; in assay [4], 1.79 z-score; in assay [5] it was 1.28 z-score.

As for “CCGATTAACATCATCCTGGGAAATGATGTTAATCGGGTCTTGATTCGCTTGACGCTGCTG”, the binding signal was 1.13 z-score in assay [1]; 2.18 z-score in assay [2]; 1.37 z-score in assay [3]; 2.72 z-score in assay [6]; 1.03 z-score in assay [4]; 1.74 z-score in assay [5].

With “CCGATTAACATCAGGCTATTCCCTGATGTTAATCGGGTCTTGATTCGCTTGACGCTGCTG”, the binding signal stood at 1.73 z-score in assay [1]; 2.68 z-score in assay [2]; 1.67 z-score in assay [3]; 1.6 z-score in assay [6]; 3.74 z-score in assay [4]; 1.4 z-score in assay [5].
